Assay outcomes deposited in PubChem by National Center for Advancing Translational Sciences (NCATS).
This excerpt belongs to a sample that is enriched for hits.
IMPase inh = cell-permeable inhibitors of inositol monophosphatase (IMPase) | P97697 | inhibition (IP1 accumulation), % at 46.1 µM | AID 901 | CHO-M1 cells, IP1 accumulation, HTRF TR-FRET ratio | 120,000 tested, under 10 active; active = well fitted curve in the direction sought with a large enough effect in the signal ratio, not every such curve was filed as active; inconclusive = small, poorly fitted or top-dose-only effect, or a change in a side signal; inactive = no such curve, though single readings can be large or run the other way; the % refers to the signal ratio;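 also: cells stimulated with carbachol in lithium chloride buffer; higher means more IMPase inhibition seen as more IP1 and lower FRET ratio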
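CHO-M1 cells (CHO stably expressing M1 receptor), compound up to 46 uM final, stimulated with carbachol (50 uM as added) in buffer with 50mM LiCl, pH 7.4, 30 min at 37C. Cytosolic IP1 read by TR-FRET; AC50 from Hill fits.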
IkB sig inh = IkB pathway inhibition in ABC-DLBCL cells; Potency, µM (titrated, usually from 57.1 µM); AID 445; ABC-DLBCL IkBa-CBG/CBR dual luciferase ratio, 4 h; response scale: scaled: untreated 0%, proteasome inhibitor 100%; actives 0.04% (n = 110,000); active = well fitted curve in the direction sought with a large enough effect in the signal ratio, not every such curve was filed as active; inconclusive = small, poorly fitted or top-dose-only effect, or a change in a side signal; the % refers to the signal ratio;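 also: the direction sought is a rising ratio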
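In this assay, an IκBα–CBG68 fusion accumulates when IKK-driven degradation is blocked; native CBR normalizes for cell number. OCI-Ly3 cells were treated 4 h with compound and doxycycline, then green and red light read after Chroma-Glo addition.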
p53ts 39C tox = kills p53ts cells at the nonpermissive temperature; H1299-p53A138V viability at 39C, ATP luminescence, 24 h; Potency, µM (top dose mostly 46.1 µM), most hits filed as cytotoxic; actives 1.5% (n = 130,000); AID 902; also: nearly all actives have a fitted effect of over 55% in size
Hsp90 Hop PPI = changes Hsp90-Hop TPR2A binding signal, up or down; AlphaScreen TPR2A-His6 binding biotin-Hsp90 C-terminal peptide; Potency, µM (series often up to 57 µM); actives 0.44% (n = 71,000); active = well fitted curve in either direction with a large enough effect; inconclusive = small, poorly fitted or top-dose-only effect, or another doubt
p53ts 32C tox = kills p53ts cells at the permissive temperature; H1299-p53A138V at 32C, ATP luminescence viability, 24 h; Potency, µM (highest dose often 46.1 µM), actives largely listed as cytotoxic; actives 0.93% (n = 130,000); also: nearly all actives have a fitted effect of over 55% in size
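H1299-p53 A138V cells (temperature-sensitive p53) exposed 24 h to up to 46 uM compound at 32C, where p53 is wild-type in conformation. Viability read as ATP luminescence and normalised to DMSO and 100 uM tamoxifen. AC50 fitted with the Hill equation.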
Luciferase inh = blocks Photinus pyralis firefly luciferase activity. AID 411. P08659. actives 2.2% (n = 72,000). Potency, µM (doses to about 57.1 µM), usual class: inhibitors. purified firefly luciferase, luminescence, 8 min; also: nearly all actives have a fitted effect of over 40% in size
Target sequence (P08659 whole entry, looked up): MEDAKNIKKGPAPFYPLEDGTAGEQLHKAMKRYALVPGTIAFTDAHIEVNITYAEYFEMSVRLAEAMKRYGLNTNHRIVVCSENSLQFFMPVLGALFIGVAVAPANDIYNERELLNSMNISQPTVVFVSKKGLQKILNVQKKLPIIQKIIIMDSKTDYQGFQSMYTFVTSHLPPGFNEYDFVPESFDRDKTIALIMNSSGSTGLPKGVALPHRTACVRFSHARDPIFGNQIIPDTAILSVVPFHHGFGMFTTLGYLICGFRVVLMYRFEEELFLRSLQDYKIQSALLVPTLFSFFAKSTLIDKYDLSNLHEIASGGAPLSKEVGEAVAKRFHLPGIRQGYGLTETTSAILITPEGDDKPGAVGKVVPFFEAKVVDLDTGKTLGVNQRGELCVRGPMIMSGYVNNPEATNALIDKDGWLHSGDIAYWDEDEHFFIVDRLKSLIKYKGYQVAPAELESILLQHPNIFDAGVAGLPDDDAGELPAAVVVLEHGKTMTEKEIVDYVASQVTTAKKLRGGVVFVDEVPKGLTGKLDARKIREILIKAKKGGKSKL
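Here, luciferase activity is measured as luminescence following an 8 min room-temperature reaction at 10 uM ATP, pH 7.2. Every library sample is titrated.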
Numbers stand for hits; ! = repeats disagree; [ ] = remark or other dose. Unless noted, calls follow the shape of the dose curve; as a rule, active = well fitted curve in the direction sought with a large enough effect; inconclusive = small, poorly fitted or top-dose-only effect, or another doubt; inactive = no such curve, though single readings can be large; an effect the other way counts as inactive or inconclusive.

For NS(=O)(=O)C[C-]1C=C[CH]([Sb-]([Cl])([Cl])([Cl])([Cl])[Cl])C=C1.c1ccncc1 (stereo unspecified) the results were IkB sig inh inactive[11.4 µM], p53ts 39C tox inactive[9.22 µM], Hsp90 Hop PPI inactive[11 µM], p53ts 32C tox inactive[9.22 µM] and Luciferase inh inactive[11.4 µM].
Screening N#C/C(=C\c1ccc(O)c(O)c1)C(=O)NCCCNC(=O)/C(C#N)=C/c1ccc(O)c(O)c1 returned IMPase inh inactive, IkB sig inh inactive, p53ts 39C tox inconclusive, Hsp90 Hop PPI 2µM, p53ts 32C tox inactive and Luciferase inh inactive.
For CN1CC[C@@]2(c3cccc(O)c3)Cc3nc4ccccc4cc3C[C@H]2C1 the results were IMPase inh inactive, IkB sig inh inactive, p53ts 39C tox inactive, Hsp90 Hop PPI inactive, p53ts 32C tox inactive and Luciferase inh 25µM.
CCSCC[C@H](N)C(=O)O was read as IkB sig inh inactive[11.4 µM], p53ts 39C tox inactive[9.22 µM], Hsp90 Hop PPI inactive[11 µM], p53ts 32C tox inactive[9.22 µM] and Luciferase inh inactive[11.4 µM].
Screening COc1ccc(C=O)cc1 returned IkB sig inh inactive, p53ts 39C tox inactive, Hsp90 Hop PPI inactive and p53ts 32C tox inactive[1.84 µM].
C[C@@H]1O[C@@H](O[C@H]2C[C@@H](O)[C@]3(CO)[C@@H]4[C@@H](O)C[C@]5(C)[C@H]([C@@H]6COC(=O)C6)CC[C@@]5(O)[C@H]4CC[C@@]3(O)C2)[C@H](O)[C@H](O)[C@@H]1O was read as IMPase inh inactive, IkB sig inh inactive, p53ts 39C tox inconclusive, Hsp90 Hop PPI inactive, p53ts 32C tox inconclusive and Luciferase inh inactive.
For Cc1oc2ccc(O)c(CN3CCCCCC3)c2c1C(=O)Nc1cccc(Cl)c1C the results were IkB sig inh inconclusive, p53ts 39C tox 16µM and p53ts 32C tox inactive.
COC(=O)c1ccc(COC(=O)c2ccccn2)cc1 was read as IMPase inh inactive, IkB sig inh inactive, p53ts 39C tox inactive, Hsp90 Hop PPI inactive, p53ts 32C tox inactive and Luciferase inh 25µM.
O=C(NCCc1ccc(Cl)cc1)c1ccc(Nc2nc3ccccc3n3nnnc23)cc1 was read as IMPase inh inactive, IkB sig inh inconclusive, p53ts 39C tox 7.9µM and p53ts 32C tox inconclusive.
`C[C@H]1CC[C@]2(NC1)O[C@@H]1C[C@@H]3[C@@H]4CC=C5C[C@H](O)CC[C@@]5(C)[C@H]4CC[C@@]3(C)[C@H]1[C@@H]2C` gave IkB sig inh inactive[11.4 µM], Hsp90 Hop PPI inactive and Luciferase inh inactive[11.4 µM].
`CC(=O)Oc1c2c(c(CC=C(C)C)c3c1C(=O)C1=CC4CC5C(C)(C)OC(C/C=C(\C)C(=O)O)(C4=O)[C@]15O3)OC(C)(CCC=C(C)C)C=C2` (stereo partly specified) gave p53ts 39C tox 4µM and p53ts 32C tox 4µM.
Screening O=C(Oc1ccc2ccccc2c1Cl)N1CCCC1 returned IMPase inh inactive, IkB sig inh inactive, p53ts 39C tox inactive, Hsp90 Hop PPI inactive, p53ts 32C tox inconclusive and Luciferase inh 16µM.
Cc1c([C@@H](C)[C@H]2NC[C@H](C)C[C@@H]2O)ccc2c1C[C@@H]1[C@H]2CC=C2C[C@@H](O)CC[C@@]21C was read as IkB sig inh inactive[11.4 µM], p53ts 39C tox inactive[9.22 µM], Hsp90 Hop PPI inactive[11 µM], p53ts 32C tox inactive[9.22 µM] and Luciferase inh inactive[11.4 µM].
`CC(=O)c1c(C)nc2ccccc2c1N` gave IMPase inh inactive, IkB sig inh inactive, p53ts 39C tox 10µM, Hsp90 Hop PPI inactive, p53ts 32C tox 13µM and Luciferase inh 3.2µM.
`CCC1CN(C)CCC1(OC(C)=O)c1ccccc1` (stereo unspecified) gave IMPase inh inactive, p53ts 39C tox inactive and p53ts 32C tox inactive.
C[C@@]12CC[C@H](O)C[C@@H]1CC[C@H]1[C@H]2C[C@@H](O)[C@]2(C)[C@@H](C3=CC(=O)OC3)CC[C@@]12O was read as IkB sig inh inconclusive, Hsp90 Hop PPI inconclusive and Luciferase inh inactive[11.4 µM].
`COc1cc2c(cc1O)CCN[C@H]2C` gave IkB sig inh inactive[11.4 µM], Hsp90 Hop PPI inactive and Luciferase inh inactive[11.4 µM].
COc1ccc(P2(=O)Nc3ccccc3N2)cc1 was read as IMPase inh inconclusive, IkB sig inh inactive, p53ts 39C tox inconclusive, Hsp90 Hop PPI inactive, p53ts 32C tox inconclusive and Luciferase inh 6.3µM.
For O=C1CCCN1CC#CCN1CCCC1 the results were IMPase inh inactive, IkB sig inh inactive, p53ts 39C tox inactive, Hsp90 Hop PPI inactive, p53ts 32C tox inactive and Luciferase inh 25µM!.
